# Only some compounds are listed: those with a hit (about 1.3% of all), similar ones and a draw of the others.
# PME-1 primary = PME-1 (human) inhibition; inhibition, % at 5.9 µM; recombinant PME-1, FP-Rh probe fluorescence polarization; actives 0.53% (n = 320,000);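 active means inhibition above the campaign mean of all compounds plus 3 SD, cut at about 26% in these data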;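 further: competitive labeling of PME-1 active site by serine hydrolase directed probe; 0% = PME-1 with DMSO and 100% = wells lacking PME-1 enzyme; inhibitors block probe labeling so polarization falls and inhibition rises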
# Fam108B inh = counter-screen for RBBP9 inhibitors: inhibitors of mouse Fam108B | inhibition, % at 9.51 µM | actives 0.33% (n = 300,000) | recombinant Fam108B, FP-Rh probe fluorescence polarization | AID 1947;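 active means inhibition above the screen mean inhibition plus 3 SD, computed separately per campaign, cut at about 18% in these data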;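 further: inhibitors lower polarization as less probe binds the enzyme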
# PREPL inh = human PREPL enzyme inhibition; Q4J6C6; recombinant PREPL, fluorescence polarization activity-based probe; inhibition, % at 5.96 µM; actives 0.68% (n = 320,000);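 further: 0% = enzyme with DMSO and 100% = wells lacking enzyme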
# Target sequence (Q4J6C6 whole entry, looked up): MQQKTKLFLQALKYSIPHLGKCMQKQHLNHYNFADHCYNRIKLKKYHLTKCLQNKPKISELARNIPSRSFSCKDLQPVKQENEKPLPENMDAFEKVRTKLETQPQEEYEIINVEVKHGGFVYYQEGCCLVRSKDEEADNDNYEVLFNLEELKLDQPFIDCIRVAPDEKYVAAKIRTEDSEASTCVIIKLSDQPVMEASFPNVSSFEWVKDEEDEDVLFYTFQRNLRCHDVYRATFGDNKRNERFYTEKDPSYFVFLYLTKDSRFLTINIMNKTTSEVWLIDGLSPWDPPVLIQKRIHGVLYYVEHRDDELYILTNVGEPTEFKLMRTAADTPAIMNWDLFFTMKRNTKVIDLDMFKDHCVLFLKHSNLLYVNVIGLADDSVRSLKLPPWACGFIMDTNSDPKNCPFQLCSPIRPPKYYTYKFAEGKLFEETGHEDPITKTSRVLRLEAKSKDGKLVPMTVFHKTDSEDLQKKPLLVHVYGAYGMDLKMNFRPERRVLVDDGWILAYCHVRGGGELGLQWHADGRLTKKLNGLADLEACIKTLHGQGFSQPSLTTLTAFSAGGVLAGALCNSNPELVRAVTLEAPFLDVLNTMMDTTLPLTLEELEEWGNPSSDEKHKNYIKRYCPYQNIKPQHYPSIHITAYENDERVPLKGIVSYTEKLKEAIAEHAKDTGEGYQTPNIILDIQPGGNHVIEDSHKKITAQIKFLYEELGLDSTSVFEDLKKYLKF
# LYPLA1 counter = counter-screen for PME1 inhibitors: inhibitors of human LYPLA1; recombinant LYPLA1, FP-Rh probe fluorescence polarization; inhibition, % at 5.9 µM; O75608; AID 2174; actives 0.16% (n = 320,000);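 active means inhibition above the mean of all tested compounds plus 3 SD, set per campaign, cut at about 14% in these data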;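 further: inhibitors block serine hydrolase probe labeling of LYPLA1 so polarization falls; 0% = enzyme with DMSO and 100% = wells lacking LYPLA1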
# LYPLA2 inh = blocks human lysophospholipase 2, a PME1 counter-screen; recombinant LYPLA2, FP-Rh probe fluorescence polarization; inhibition, % at 5.9 µM; actives 0.38% (n = 320,000); AID 2177;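 active means inhibition above the screen-wide mean plus 3 SD, limit set per campaign, cut at about 26% in these data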;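 further: 0% = LYPLA2 with DMSO and 100% = wells lacking LYPLA2 enzyme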
# PREPL confirm = human PREPL inhibition, confirmation | shares compounds with PREPL inh | recombinant PREPL, fluorescence polarization activity probe | inhibition, % at 5.96 µM | actives 67% (n = 2,000) | AID 2803;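 further: 0% = protein with DMSO and 100% = wells lacking protein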
# * = called active by the depositor; / = no result shown. Unless noted, no stated cut-off is given here; in the data, active means inhibition above about 43%; inactive means the rest.
SMILES,PME-1 primary,Fam108B inh,PREPL inh,LYPLA1 counter,LYPLA2 inh,PREPL confirm
COc1ccc(-n2c(-c3ccccc3)cc3c2CCCC3=O)cc1,15,1,49*,0,-1,41
CN(C)CCc1cc2c(c3c1ccc1ccccc13)OCO2,4,5,68*,1,3,59*
CCOc1cc(/C=C2\C(=N)N3N=C(S(=O)(=O)CC)SC3=NC2=O)ccc1OC(=O)c1ccco1,-8,-3,38,-6,-7,/
Cc1ccc(S(=O)(=O)N(C)C)cc1NC(=O)CCc1c[nH]c2ccccc12,5,-3,9,1,-1,/
N#Cc1ccccc1S(=O)(=O)c1ccccc1C(=O)Nc1ccccc1,0,4,2,-16,-3,/
CCc1ccc(OCC(=O)N/N=C2\CC(=O)c3ccccc32)cc1,2,2,54*,-5,-1,-2
CN(C)c1ccc(NC(=O)c2ccc(COc3cccc(Cl)c3)o2)cc1,13,6,58*,-3,16,47*
O=C(NCCc1c[nH]c2ccccc12)C(=O)NCC(c1ccco1)N1CCN(c2ccccc2)CC1 (configuration not stated),5,2,46*,-3,0,33
COc1ccc(C(=O)NC(=S)Nc2ccc3oc(=O)ccc3c2)cc1[N+](=O)[O-],0,-12,47*,2,16,3
COc1nc(NCCN2CCOCC2)nc(Nc2ccc([N+](=O)[O-])cc2)n1,-2,-2,47*,0,-8,41
CC(C)[C@@]1(c2ccc(Cl)cc2)ON(c2ccccc2C(F)(F)F)C1=O,-1,/,13,2,4,/
O=C(c1ccco1)N1CCN(c2ccc(F)cc2)CC1,6,5,6,4,6,/
N#Cc1c(N)nc2c(c1-c1ccc3c(c1)OCO3)CCc1ccccc1-2,1,-10,35,-15,-4,/
O=C1/C(=N\S(=O)(=O)c2cccs2)C([n+]2ccc(CCCc3ccccc3)cc2)=C([O-])c2ccccc21,3,6,69*,1,3,70*
COc1ccc(NCC(=O)N/N=C/C=C\c2ccccc2)cc1,-7,3,67*,-2,2,46*
O=C(CN1C(=O)NC2(CCc3ccccc3C2)C1=O)Nc1ccc(F)cc1 (configuration not stated),1,5,-2,1,1,/
CN(c1ccccc1)S(=O)(=O)c1cccc(NC(=O)c2cc(=O)c3ccccc3o2)c1,-25,-18,1,-36,-51,/
O=C(C1CCCN(S(=O)(=O)c2cccc3nonc23)C1)N1CCN(c2ccccc2Cl)CC1 (configuration not stated),4,-3,47*,0,9,35
CNC[C@@H]1Oc2ccc(NC(=O)Nc3ccccc3)cc2C(=O)N([C@@H](C)CO)C[C@H]1C,/,/,4,/,/,/
Cc1nc2ccc(S(=O)(=O)NCC(=O)Nc3cccc(F)c3)cc2s1,1,-5,-3,-2,6,/
O=S(=O)(c1ccc(Cl)cc1)N1CCN(C(=S)NCC2CCCO2)CC1 (configuration not stated),4,0,-5,0,-5,/
Cc1cc(OCC(=O)Nc2ccc(S(=O)(=O)N3CCN(C)CC3)cc2)ccc1Cl,-7,3,6,-8,6,/
Oc1nc(Nc2ccccc2)sc1/C=C1\C=Nc2ccccc21,44*,14,59*,-12,-16,63*
COC(=O)c1cccn(CC(=O)c2ccc(Cl)cc2)c1=O,-2,4,-40,-3,-2,/
COC(=O)c1[nH]c2ccc(C)cc2c1NC(=O)CN1CCCc2ccccc21,13,2,49*,-1,1,48*
SMILES,PME-1 primary,Fam108B inh,PREPL inh,LYPLA1 counter,LYPLA2 inh,PREPL confirm
CCOc1ccc(C(=O)N/N=C(/C)C2C(=O)c3ccccc3C2=O)cc1,-3,3,1,0,-2,/
Cc1c(NCc2cc(Cl)cc(Cl)c2O)c(=O)n(-c2ccccc2)n1C,4,8,50*,-4,6,58*
COc1cc(/C=C2\C(=N)N3N=C(S(C)(=O)=O)SC3=NC2=O)ccc1OC(=O)c1cccs1,-11,-3,76*,-1,12,88*
O=C(Nc1ccc(NC(=O)N2CCN(c3ccccc3O)CC2)cc1)N1CCN(c2ccccc2O)CC1,6,0,56*,-2,9,52*
COC(=O)c1ccc(N2NC(=O)/C(=C/c3ccc(OC)c(OC)c3)C2=O)cc1,1,-4,-5,2,-2,/
C=CCC(C(=O)Oc1c(C(C)(C)C)cc(C)cc1C(C)(C)C)c1ccccc1 (configuration not stated),-1,/,7,5,1,/
COc1ccc(C2CC(C)(c3ccc(OC)cc3)Nc3ccccc3N2)cc1 (configuration not stated),6,3,45*,-2,-7,39
CCN(CC)c1ccc(-c2nn3c(-c4n[nH]c5c4CCC5)nnc3s2)cc1,23,-3,79*,-1,3,68*
O=c1oc(C2(O)CCCCC2)cc2ccc(-c3ccc4[nH]ccc4c3)cc12,/,/,5,/,/,/
O=C1C(NS(=O)(=O)c2cccs2)=C(N2CCN(c3cccc(Cl)c3)CC2)C(=O)c2ccccc21,3,10,58*,3,16,56*
O=C1COc2ccc(C(=O)COC(=O)c3ccccc3[N+](=O)[O-])cc2N1,2,3,4,-2,16,/
COc1cc(NC(=O)CN2C(=O)NC(C)(c3ccc4ccccc4c3)C2=O)c(C)cc1[N+](=O)[O-] (configuration not stated),-7,-3,58*,-14,-22,42
COc1cccc(NC(=O)c2ccccc2N2C(=O)C3C4C=CC(C5CC45)C3C2=O)c1 (configuration not stated),3,2,6,-2,-2,/
Cc1ccc2sc(N(CCCN(C)C)C(=O)c3ccc(S(=O)(=O)N(C)C4CCCCC4)cc3)nc2c1C,7,3,52*,3,1,47*
CCOc1cc(/C=C2\C(=N)N3N=C(N4CCCCC4)SC3=NC2=O)ccc1OC(=O)c1ccco1,0,3,51*,-4,0,59*
COc1ccc(CCN2C(=O)CC(N3CCN(S(=O)(=O)c4ccccc4)CC3)C2=O)cc1OC (configuration not stated),10,1,7,5,9,/
Cc1cc(C)cc(N(CCC#N)C(=O)COC(=O)CCc2c[nH]c3ccccc23)c1,-4,/,46*,2,5,39
COc1cccc(CN2CC(C(=O)N(C)Cc3ccnc4ccccc34)CCC2=O)c1 (configuration not stated),10,5,0,-2,2,/
Cc1cccc(S(=O)(=O)Nc2cccc3c2C(=O)c2ccccc2-3)c1,-2,-1,14,-7,-13,/
CC(C)(C)C(=O)COC(=O)c1ccc2c(c1)C(=O)N(Cc1ccco1)C2=O,-1,1,-4,-4,3,/

# Assay outcomes: PubChem, The Scripps Research Institute Molecular Screening Center
